Out of some 300,000 compounds screened, about 3,300 (1.1%) were called active. Not shown: some 6% with an inconclusive outcome. Shown is part of a subset that was picked to be rich in actives. A number with no mark means an inactive call.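 How the source made its calls: active means more than half of the replicate wells show a fall in the fluorescence ratio signal beyond about 16% (limit read from the data, passing the limit was not always enough); inconclusive means exactly half of the replicate wells pass the set limit; inactive means fewer than half of replicates pass the limit.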
System: Ran GTPase (GTP-bound) - importin-beta complex
Assay: disruptors of Ran-importin-beta complex formation – biochemical, FRET, CFP-Ran, YFP-importin-beta, homogeneous, primary screen (AID 2216);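 further: 0% = DMSO wells and 100% = Ran loaded with GDP instead of GTP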
Settings: cell-free CFP-Ran/YFP-importin-beta FRET ratio; stronger effect = higher value; concentration not given here

`COc1cc(Cn2c(N)c(C(=O)NCc3ccco3)c3nc4ccccc4nc32)cc(OC)c1OC` was tested, and the inhibition was 54% (active).

Point of comparison: `C/C(=N/O)c1ccc2ccc3ccccc3c2c1`, inhibition 4.2%. Against it:
- COC(=O)C1=C(c2ccccc2)C[C@@H]2CC[C@H]1N2C(=O)NCc1ccco1 — lower, 1.27%
- CCOC(=O)C(O)(c1ccc(NC(=O)c2ccco2)c(OC)c1)C(F)(F)F (stereo not given) — lower, -1.67%
- CC[C@H]1CC2CN3CCc4c([nH]c5ccccc45)C(C(=O)OC)(C2)C13 (stereo not given in full) — lower, -1.66%
